test: small-molecule microarray binders of probe aEGFR, primary screen, biochemical, biotinylated probe, 635/667 nm fluorescence (AID 1097); details: higher = more signal;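 further: probe is a biotinylated anti-EGFR antibody binding compounds printed on slides; score combines fluorescence near 667 nm and signal to noise of each spot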

Q: With O=C1c2ccccc2[C@](Cc2ccccc2I)(C(=O)NCC(F)(F)F)[C@H](c2ccc(CO)cc2)N1Cc1ccccc1Cl as the compound, how does the composite z-score read?
A: The composite z-score was -0.0409.

Q: For CCCC=C(CCC)[C@@H](NC(=O)c1cccs1)c1ccc(C(F)(F)F)cc1, which composite z-score is on record?
A: The composite z-score was 0.315.

Q: Which composite z-score does the source give for CCCCN1CC=CC23O[C@@H]4C=CCCOC(=O)C4[C@H]2C(=O)N(CCCCCCO)[C@@H]3C1=O (stereo not given in full) here?
A: Its composite z-score is -0.227.

Q: Which composite z-score does the source give for CCCCCN1CC=CC23O[C@@H]4C=CCCOC(=O)C4[C@H]2C(=O)N(CCCCCO)[C@@H]3C1=O (stereo not given in full) here?
A: The composite z-score was -0.203.

Q: Which composite z-score does the source give for O=C(NC1CC1)[C@@H]1c2ccccc2C(=O)N(Cc2ccccc2Cl)[C@H]1c1ccc(CO)cc1 here?
A: The composite z-score was 0.0103.

Q: With COCCOC(=O)N1C(=O)[C@@]2(c3cc(C#CCC(C(=O)OC)C(=O)OC)ccc31)[C@H](C(=O)N1CCN(c3ncccn3)CC1)[C@H]1C(=O)O[C@H](c3ccccc3)[C@H](c3ccccc3)N1[C@@H]2c1ccccc1OCCO as the compound, how does the composite z-score read?
A: Its composite z-score is 0.0537.

Q: For CCCC[C@H]1OB(O)C[C@H]2C1=C(COC)Cn1c(=O)n(-c3ccccc3)c(=O)n12, which composite z-score is on record?
A: The composite z-score was -0.137.

Q: Which composite z-score does the source give for Oc1ccc2cc[n+](Cc3sc4ccccc4c3Cl)cc2c1 here?
A: Its composite z-score is -0.0409.

Q: For C=C[C@H](OC)[C@@H](OC(=O)Nc1ccc(OC)cc1)c1ccc(O)c(F)c1, which composite z-score is on record?
A: The composite z-score was -0.335.

Q: Which composite z-score does the source give for O=C1C2C=CC(C(O)c3cc(C(F)(F)F)cc(C(F)(F)F)c3)N(n3cnnc3)C2C(=O)N1Cc1ccccc1 (stereo not given) here?
A: Its composite z-score is -0.139.

Q: Which composite z-score does the source give for CCC(CC)C(O)C1C=CC2C(=O)NC(=O)C2N1Nc1ccc(Cl)cc1Cl (stereo not given) here?
A: The composite z-score was -0.0352.

Q: For COc1cc(C(O)C2C=CC3C(=O)NC(=O)C3N2Nc2ccccn2)cc(OC)c1OC (stereo not given), which composite z-score is on record?
A: Its composite z-score is 0.0954.

Q: With CC(C)C(CO)N1C(=O)[C@@H]2C3C(=O)OCCC/C=C\[C@H]3OC23C=CCN(CCN2CCOCC2)C(=O)[C@@H]13 (stereo not given in full) as the compound, how does the composite z-score read?
A: Its composite z-score is -0.146.

Q: With C=CCN1C(=O)[C@@]2(CC=C)N=C(c3ccc(OCCCO)cc3)O[C@H]2c2ccccc21 as the compound, how does the composite z-score read?
A: The composite z-score was 0.297.

Q: With COC(=O)[C@@]1(Cc2ccccc2)N=C(c2ccc(OCCCO)cc2)O[C@H]1c1ccccc1 as the compound, how does the composite z-score read?
A: Its composite z-score is -0.123.

Q: Which composite z-score does the source give for C=C(COC)/C(=C/C[C@@H](OC(=O)c1ccncc1)c1ccc(CO)o1)c1cc(C(=O)OC)ccc1OC here?
A: Its composite z-score is 0.0878.

Q: With CN(C)CCCC[C@@H]1NC(=O)[C@H]2C[C@@H](C(=O)NCCCCCCN)[C@@H](c3ccc(O)cc3)N2C1=O as the compound, how does the composite z-score read?
A: The composite z-score was 0.566.

Q: Which composite z-score does the source give for CO[C@H]1O[C@H](CO)[C@@H](OC(=O)Nc2ccc(Oc3ccccc3)cc2)[C@H](OC(=O)Nc2ccc3c(c2)OCO3)[C@H]1OC(=O)Nc1ccc2c(c1)OCO2 here?
A: The composite z-score was 0.166.

Q: For Cc1ccc(S[C@]2(C(=O)NC3CC3)CC(=O)N(Cc3ccccc3)[C@@H]2c2ccc(CO)cc2I)cc1, which composite z-score is on record?
A: The composite z-score was -0.286.

Q: Which composite z-score does the source give for CCCC#C[Si](O[C@H](CC)c1cn(Cc2cccc(Cl)c2)nn1)(C(C)C)C(C)C here?
A: The composite z-score was 0.252.

Q: Which composite z-score does the source give for COCC(=C=CC[C@@H](O)c1cccc(OCCO)c1)C[C@@H](O)c1ccccn1 here?
A: The composite z-score was -0.137.

Q: For CC(C)C[C@@H]1NC(=O)[C@H](C(C)C)NC(=O)[C@@]23C(=O)N[C@@H](Cc4ccccc4)C2[C@H](C)[C@@]2(C)O[C@H]2C3/C=C/CC/C=C/CNC1=O (stereo not given in full), which composite z-score is on record?
A: The composite z-score was -0.096.

Q: For [N-]=[N+]=Nc1ccccc1[C@@H]1OC(c2ccc(OCCCO)cc2)=N[C@]1(Cc1ccccc1)C(=O)N1CCOCC1, which composite z-score is on record?
A: The composite z-score was 0.276.

Q: For COc1ccc([Si](C)(C)[C@H]2[C@H](CCO)O[C@@]3(C(=O)N(Cc4ccc(N(C=O)c5ccccc5)cc4)c4ccccc43)[C@@H]2C)cc1, which composite z-score is on record?
A: The composite z-score was -0.162.

Q: With CC(C)=CCCC(C)=CC(O)C1C=CC2C(=O)N(C)C(=O)C2N1Nc1ccccc1 (stereo not given) as the compound, how does the composite z-score read?
A: Its composite z-score is 0.167.

Q: Which composite z-score does the source give for COc1cc(NN2C(C(O)c3ccco3)C=CC3C(=O)N(c4ccccc4)C(=O)C32)cc(OC)c1OC (stereo not given) here?
A: Its composite z-score is -0.0688.

Q: With C=CC[C@@]1(C(=O)NCCN2CCOCC2)N=C(c2ccc(OCCCO)cc2)O[C@@H]1c1ccccc1N=[N+]=[N-] as the compound, how does the composite z-score read?
A: The composite z-score was 0.38.

Q: For COC(=O)[C@@]1(Cc2ccccc2)[C@H]2c3cc(C(=O)N4CCCC4)n(Cc4ccc(S(C)(=O)=O)cc4)c3C[C@H]2CN1C(=O)c1ccccc1, which composite z-score is on record?
A: The composite z-score was 0.348.

Q: With C=CCNC(=O)[C@@H]1[C@H]2C(=O)O[C@H](c3ccccc3)[C@H](c3ccccc3)N2[C@H](c2ccc(O)cc2)[C@@]12C(=O)N(C(=O)OCCOC)c1ccc(C#CCNC(N)=O)cc12 as the compound, how does the composite z-score read?
A: Its composite z-score is -0.0549.

Q: With CCOC(=O)C1=CC[C@@H](c2ccccc2)N(S(=O)(=O)c2ccc(C)cc2)[C@H]1c1ccccc1C as the compound, how does the composite z-score read?
A: Its composite z-score is -0.0675.

Q: For C=CCNC(=O)[C@@H]1[C@H]2C(=O)O[C@H](c3ccccc3)[C@H](c3ccccc3)N2[C@H](c2ccc(O)cc2)[C@@]12C(=O)Nc1ccc(C#CCNC(N)=O)cc12, which composite z-score is on record?
A: Its composite z-score is -0.172.

Q: Which composite z-score does the source give for O=C(NCCN1CCOCC1)[C@@H]1c2ccccc2C(=O)N(C2CCCCC2)[C@H]1c1ccc(CO)cc1 here?
A: Its composite z-score is -0.2.

Q: For CCCCCCc1nc(-c2cc(C)c(OC)c(C)c2)cc2c1[Si](C(C)C)(C(C)C)OC2, which composite z-score is on record?
A: The composite z-score was -0.0828.

Q: For C=CCNC(=O)[C@H]1[C@@H]2C(=O)O[C@@H](c3ccccc3)[C@@H](c3ccccc3)N2[C@@H](c2ccccc2OCCO)[C@]12C(=O)Nc1ccc(C#CCC(C(=O)OC)C(=O)OC)cc12, which composite z-score is on record?
A: Its composite z-score is 0.486.

Q: For CC(=O)n1cc(C(O)C2C=CC3C(=O)N(c4ccccc4)C(=O)C3N2Nc2ccc([N+](=O)[O-])cc2)c2ccccc21 (stereo not given), which composite z-score is on record?
A: The composite z-score was -0.0355.

— PubChem BioAssay
